High-throughput results: PubChem, several laboratories
CendR NRP1 mod: alters CendR peptide binding to human NRP-1; FAM-RPARPAR peptide binding to NRP-1, fluorescence polarization; inhibition, % at 25 µM; 360,000 compounds, 0.85% hits; AID 602438;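 active = inhibition or corrected inhibition above about 18%, plus a signal ratio from 0.5 to 1.5, limit read from the data, passing the limit was not always enough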
Target sequence (O14786 whole entry, looked up): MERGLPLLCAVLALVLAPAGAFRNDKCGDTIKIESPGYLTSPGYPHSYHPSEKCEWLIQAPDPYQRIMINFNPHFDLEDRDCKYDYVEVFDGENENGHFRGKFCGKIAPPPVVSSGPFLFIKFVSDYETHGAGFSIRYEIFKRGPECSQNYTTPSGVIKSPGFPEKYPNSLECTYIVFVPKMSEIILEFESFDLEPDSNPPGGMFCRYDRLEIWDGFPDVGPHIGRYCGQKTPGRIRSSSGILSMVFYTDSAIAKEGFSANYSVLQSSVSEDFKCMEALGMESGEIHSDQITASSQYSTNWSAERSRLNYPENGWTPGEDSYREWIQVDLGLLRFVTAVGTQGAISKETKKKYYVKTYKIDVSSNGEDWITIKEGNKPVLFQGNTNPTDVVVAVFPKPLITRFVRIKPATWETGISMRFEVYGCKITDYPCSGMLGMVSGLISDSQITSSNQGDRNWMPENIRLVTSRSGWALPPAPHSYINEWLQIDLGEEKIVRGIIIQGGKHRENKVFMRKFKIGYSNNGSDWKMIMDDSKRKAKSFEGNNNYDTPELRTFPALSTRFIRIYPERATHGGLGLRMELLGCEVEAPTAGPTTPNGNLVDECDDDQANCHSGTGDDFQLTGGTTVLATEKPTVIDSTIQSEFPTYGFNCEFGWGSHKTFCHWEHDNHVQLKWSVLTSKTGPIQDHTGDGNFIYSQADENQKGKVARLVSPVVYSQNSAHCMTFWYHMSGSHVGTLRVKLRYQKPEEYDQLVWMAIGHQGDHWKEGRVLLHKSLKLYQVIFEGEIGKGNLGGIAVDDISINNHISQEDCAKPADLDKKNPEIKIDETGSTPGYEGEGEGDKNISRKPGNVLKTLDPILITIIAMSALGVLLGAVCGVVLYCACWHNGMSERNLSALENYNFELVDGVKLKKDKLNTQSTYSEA
ATG4B inhibitor: ATG4B (human) cysteine protease inhibition; Q9Y4P1; ATG4B cleavage of LC3-PLA2, NBD-HPC fluorescence, 1 h; inhibition, % at 8.33 µM; 340,000 compounds, 0.51% hits; AID 504462; in the data active = inhibition above about 40%
PKA-R2B activ: activates the human PKA-R2B holoenzyme complex | activation, % at 11.4 µM | P22694+P31323 | PKA-R2B holoenzyme dissociation, Cy5-IP20 fluorescence polarization; R2B truncated from residue 108, S112A mutant; 0% DMSO only, 100% 113 µM cGMP | 340,000 compounds, 0.079% hits | AID 504700;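 active = activation above a cutoff set at the mean over all compounds plus 3 SD, cut at about 18% in these data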;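 also: higher means more holoenzyme dissociation and a rise in polarization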
VLA-4 inh: inhibition in a human VLA-4 binding assay. inhibition, % (about 7 µM as worked out from the volumes in the protocol). AID 2557. 330,000 compounds, 0.2% hits. VLA-4 expressing cells, ligand binding flow cytometry; in the data active = inhibition above about 50%
PKA-R1A act: activators of PKA-R1A complex | activation, % at 11.4 µM | P00514+P68181 | 340,000 compounds, 0.083% hits | AID 504707 | PKA-R1A dissociation, Cy5-IP20 fluorescence polarization; scaled: DMSO 0%, 113 µM cGMP 100%;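 active = percent activation above the mean of all tested compounds plus 3 SD, cut at about 19% in these data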;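 also: higher means more PKAc released from R1A so a rise in polarization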
* = called active by the depositor; . = no result given; ! = repeats disagree. Sampled rows, rich in hits. Any-hit rate of the full collection: about 1.6%.

SMILES	CendR NRP1 mod	ATG4B inhibitor	PKA-R2B activ	VLA-4 inh	PKA-R1A act
CCn1nc(C(=O)OCC(=O)NCCN2C(=O)CSC2=O)c2ccccc2c1=O	38.2*	-11.9	9.3	-4.9	2.9
NC(=O)C1=C[C@H](C2CCCCC2)C[C@H](OCc2ccc(CO)cc2)O1	27.9*	-12.5	0.8	1.0	13.2
Cc1ccc(NC(=O)c2ccc(S(=O)(=O)N3CCCC3)cc2)nc1	1.5	-6.3	1.6	-2.8	8.5
Cc1ccc(Cn2c(C(C)Nc3nc(-c4ccc(Cl)c([N+](=O)[O-])c4)cs3)nc3cc(C(F)(F)F)ccc32)cc1 (stereo not drawn)	34.8*	1.6	-5.3	-10.9	-2.8
Cc1cccn2c(=O)c(C(=O)NC3CCCCC3C)c(O)nc12 (stereo not drawn)	43.5*	-4.4	2.0	1.5	1.6
COc1cc(/C=C/C(=O)O)ccc1OS(=O)(=O)c1c(C)cc(C)cc1C	-0.1	-61.6	-0.5	-8.1	-19.2
O=C1NC[C@@H](CCCCN2CCN(Cc3ccccc3)C(=O)C2=O)N(CCC2CCCCC2)C1=O	-7.1	.	.	.	.
O=C(CSC1=NCCS1)NC(c1ccccc1)c1ccccc1	-1.5	10.7	3.4	33.1	18.9*
Fc1ccc(C2=CC(c3ccco3)n3ncnc3N2)cc1 (stereo not drawn)	37.7*	-2.3	-5.8	-2.8	-3.6
Cn1cncc1C#Cc1ccc2c(=O)c3ccccc3oc2c1	-1.3	-20.4	-0.1	-2.9	2.0
CSc1ccc(CCNS(=O)(=O)c2csc(C(N)=O)c2)cc1	-6.1	0.4	-6.3	0.8	-13.1
Cc1ccc(C#CC[N+](C)(C)CC#Cc2ccccc2)cc1	-18.3	-13.7	-7.4	-0.6	-4.1
O=C(COC(=O)CCNS(=O)(=O)c1ccc(Cl)cc1)NCc1ccco1	19.3*	-9.7	-10.8	3.4	-6.3
COc1ccc(NC(=O)C(c2ccccc2F)n2c(=O)c(-c3cc4ccccc4[nH]3)nc3ccccc32)cc1 (stereo not drawn)	-2.6	.	.	.	.
CCCc1sc(N)nc1-c1ccc(C)cc1	17.2*	-3.2	-14.3	-1.7	-15.3
Cc1ccc(C(=O)Nc2ccc3c(c2)CCC3)cc1S(=O)(=O)N1CCOCC1	-0.3	-18.0	-11.3	4.5	-8.8
COC(=O)Cc1ccc(NC(=S)NCCCO)cc1	40.3*	-4.3	-1.5	4.6	-3.8
Cc1ccc(CN(C(=O)c2csnn2)C(C(=O)NC2CCCC2)c2cccnc2)cc1 (stereo not drawn)	-5.5	-4.0	14.0	-2.0	-0.4
O=C(c1ccccc1F)N1CCN(Cc2ccccc2F)CC1	29.1*	-6.1	3.9	10.4	7.8
Cc1ccc(S(=O)(=O)N2CCN(C(=O)c3ccc(N4CCC(C)CC4)c([N+](=O)[O-])c3)CC2)cc1	10.7	-12.5	4.2	.	-3.2
COn1c(SC(C)C)nc2ccccc2c1=O	7.0	13.5	-9.8	0.1	-7.7
O=C(NNC(=O)C1CCN(c2ncccn2)CC1)c1ccc(F)cc1	41.5*	-7.2	13.7	12.7	-0.1
CC(C)(C)CNC(=O)C1(C)CCN1C(=O)Cc1ccc(C(C)(C)C)cc1 (stereo not drawn)	33.2*	.	.	.	.
CC(C)c1ccc(CN(C(=O)c2cccs2)C2CCS(=O)(=O)C2)cc1 (stereo not drawn)	17.9*	-12.2	6.3	5.4	-10.5
NS(=O)(=O)c1cccnc1Nc1cccc(Cl)c1Cl	23.6*	-2.2	-9.5	6.9	-2.0
SMILES	CendR NRP1 mod	ATG4B inhibitor	PKA-R2B activ	VLA-4 inh	PKA-R1A act
CCC1=C(OC(=O)N(CC)CC)N2C(=O)OC(=NCC(=O)OC)[C@]2(Cc2ccccc2)[C@H]2C1=CC[C@H]1C(=O)N(CC(=O)OC)C(=O)[C@H]12	27.3*	-20.1	-1.5	16.7	-7.0
COc1cc(N(C(=O)Cc2cccs2)C(C(=O)NC2CCCCC2)c2cccc(OC)c2OC)ccc1-n1cnnn1 (stereo not drawn)	12.3	-18.1	-0.6	3.2	-14.3
CCn1nc(C(=O)OCC(=O)NC(C)C)c2ccccc2c1=O	-1.7	-4.1	-9.3	-13.3	-4.3
Cc1ccc(C(=O)OCC(=O)Nc2cc(C(C)(C)C)no2)c(C)c1	6.6	-5.5	-13.9	8.1	-9.1
COc1ccc(N2CCN(Cc3nnnn3C3CCCCC3)CC2)cc1	22.6*	-8.5	8.0	-4.5	-1.5
COc1ccc(NC(=O)c2c(F)cccc2Cl)cc1S(=O)(=O)N1CCOCC1	-2.3	-9.3	-1.4	0.0	-1.4
O=C(NCC(=O)N1CCN(c2ccccn2)CC1)c1ccc(Br)o1	-2.6	-4.0	9.8	6.1	6.6
O=C(c1cccs1)N(Cc1ccc(Cl)cc1)C1CCS(=O)(=O)C1 (stereo not drawn)	4.4	-1.2	-6.0	-117.7	-8.1
C=CCN1C=C2C(=O)C(C)(OC(=O)CC)C(=O)C=C2C=C1CCCC (stereo not drawn)	6.1	-7.0	-2.9	-17.4	-10.8
CN(C)CCn1c(=O)n(-c2ccc(F)cc2)c(=O)c2c3c(sc21)CCCCC3	34.8*	-9.6	-4.7	-0.5	3.6
COc1ccccc1CNC(=O)Cc1ccc(C)cc1	43.1*	-3.3	-9.9	3.1	-1.9
Cc1cccc(C)c1NC(=O)C1C(c2ccc3c(c2)OCO3)=Nc2ccccc2N1C(=O)c1cccc2ccccc12 (stereo not drawn)	-19.3	.	.	.	.
COc1ccc(/C=C/C(=O)Nc2cccc(F)c2)cc1S(=O)(=O)N1CCOCC1	23.2*	-15.6	-12.5	16.1	-15.2
COc1ccc(CCn2c(=O)[nH]c3cc(C(=O)N4CCN(c5ccccn5)CC4)ccc3c2=O)cc1OC	-7.2	-3.6	-5.5	2.3	-3.1
CC(C)NC(=O)Nc1ccc2c(c1)C(=O)N([C@@H](C)CO)C[C@@H](C)[C@H](CN(C)Cc1ccccc1)OCCCC[C@H](C)O2	1.1	.	1.6	.	-5.2
CCCCC(=O)NC(=S)Nc1cccc(Cl)c1N1CCCCC1	-2.8	18.3	-6.6	1.7	11.6
O=C1CCCCN1CCC(=O)N1CCCC(N2CCN(c3cccc(Cl)c3)CC2)C1 (stereo not drawn)	25.3*	5.6	-0.5	-7.2	-5.1
COc1ccc(N(CC(O)CN2CCCCC2)S(=O)(=O)c2ccc(C)cc2)cc1 (stereo not drawn)	23.9*	-2.3	-7.3	2.1	-1.7
COc1ccc(CN2C(=O)CN(S(C)(=O)=O)CC2(C)C(=O)NC(C)C)cc1 (stereo not drawn)	8.0	.	.	.	.
Cc1ccc(S(=O)(=O)/N=C2/NC(=O)/C(=C/c3ccc(Br)o3)S2)cc1	-116.6	39.1	-14.0	-8.2	0.8
O=C1CSC(=S)N1/N=C/c1cc(Br)c(O)c(Br)c1	140.4	61.1*	-11.8	-273.5	-5.7
Cc1ccccc1NC(=S)N1CCN(Cc2ccc3c(c2)OCO3)CC1	30.1*	-1.2	-9.1	11.6	0.9
O=C(COC(=O)CCNS(=O)(=O)c1ccc(Cl)cc1)NCc1ccccc1	-10.3	.	5.7	.	3.7
CC(=O)Nc1ccc(-c2csc(NCc3ccco3)n2)cc1	12.2	-5.1	6.5	3.2	2.1
COc1cc(OC)cc(N(C(=O)CNC(=O)c2cccs2)C(C(=O)NCC2CCCO2)c2ccccc2)c1 (stereo not drawn)	3.2	-3.6	2.5	-11.1	2.6
CCOc1ccc(C2CC(c3ccc(CC)cc3)n3nc(N)nc3N2)cc1 (stereo not drawn)	43.5*	2.8	-14.7	-8.1	-13.1
Cc1ccc(CNC(=S)Nc2ccc(OC(F)F)cc2C)cc1	-5.1	4.3	5.6	-8.4	-11.8
CC(C)CC(NS(=O)(=O)c1ccccc1S(=O)(=O)NC(CC(C)C)C(=O)O)C(=O)O (stereo not drawn)	25.5*	-5.3	-3.7	12.6	-8.2
Cc1cccc(C)c1-n1nnnc1C(c1ccccc1OC(F)(F)F)N1CCN(C/C=C/c2ccccc2)CC1 (stereo not drawn)	16.1	.	.	.	.
